Holding throughout (test): DAPPL (digital affinity profiling via proximity ligation, sequencing); 10 mM Tris-HCl pH 7.5, 50 mM NaCl, 1 mM DTT, 4% glycerol, room temperature, 30 min; GST-TFs on glutathione beads, 16-mer random dsDNA library, 0.1% formaldehyde crosslink after washing; high values mean tight binding
The target of assay [1] is T1, FEV (Homo sapiens, UniProt Q99581 1-238).
T1 sequence: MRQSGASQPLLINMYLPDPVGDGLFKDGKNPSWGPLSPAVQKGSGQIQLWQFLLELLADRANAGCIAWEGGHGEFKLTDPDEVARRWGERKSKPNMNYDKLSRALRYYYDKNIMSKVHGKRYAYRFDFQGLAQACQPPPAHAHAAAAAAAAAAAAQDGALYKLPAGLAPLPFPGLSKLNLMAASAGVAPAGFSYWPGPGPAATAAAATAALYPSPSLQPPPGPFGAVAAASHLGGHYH
Particulars: protein: recombinant; tags: N-terminal GST; dsDNA, one strand shown. In outline:
(§1)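 Binding signal is defined as a hexamer's read frequency for one factor over its frequency for the tag-only sample. To obtain reads, GST-fused human transcription factors were expressed in yeast, captured on glutathione beads, barcoded with DNA and pooled with that sample. Pools met 200 nmole of a 16-mer random double-stranded DNA library in Tris/NaCl/DTT/glycerol buffer for 30 min at room temperature before washing, 0.1% formaldehyde crosslinking, proximity ligation (BsaI/T4 ligase, 1 h, 37 °C), PCR and Illumina NextSeq500 sequencing.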

Assay [2] addresses ETV5 (Homo sapiens, UniProt P41161 1-510). Particulars: protein: recombinant; tags: N-terminal GST; dsDNA, one strand shown. In outline:
as §1

For assay [3], the target named is HSF1 (Homo sapiens, UniProt Q00613 1-529). The following applies: protein: recombinant; tags: N-terminal GST; chain copies: 3; dsDNA, one strand shown. A digest of the protocol:
as §1

The target in assay [4] is T2, SPIC (Homo sapiens, UniProt Q8N5J4 1-248).
T2 sequence: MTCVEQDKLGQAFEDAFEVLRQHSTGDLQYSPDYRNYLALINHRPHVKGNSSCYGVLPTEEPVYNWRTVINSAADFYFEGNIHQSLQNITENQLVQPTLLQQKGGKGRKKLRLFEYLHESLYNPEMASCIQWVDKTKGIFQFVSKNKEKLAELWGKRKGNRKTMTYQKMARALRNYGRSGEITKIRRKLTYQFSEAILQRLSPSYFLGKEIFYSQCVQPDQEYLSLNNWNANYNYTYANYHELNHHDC
The following applies: protein: recombinant; tags: N-terminal GST; dsDNA, one strand shown. In outline:
as §1

The target in assay [5] is ELF4 (Homo sapiens, UniProt Q99607 1-663). The following applies: protein: recombinant; tags: N-terminal GST; dsDNA, one strand shown. A digest of the protocol: as §1
In assay [6] the target is T3, ELK4 (Homo sapiens, UniProt P28324-2 1-405).
T3 sequence: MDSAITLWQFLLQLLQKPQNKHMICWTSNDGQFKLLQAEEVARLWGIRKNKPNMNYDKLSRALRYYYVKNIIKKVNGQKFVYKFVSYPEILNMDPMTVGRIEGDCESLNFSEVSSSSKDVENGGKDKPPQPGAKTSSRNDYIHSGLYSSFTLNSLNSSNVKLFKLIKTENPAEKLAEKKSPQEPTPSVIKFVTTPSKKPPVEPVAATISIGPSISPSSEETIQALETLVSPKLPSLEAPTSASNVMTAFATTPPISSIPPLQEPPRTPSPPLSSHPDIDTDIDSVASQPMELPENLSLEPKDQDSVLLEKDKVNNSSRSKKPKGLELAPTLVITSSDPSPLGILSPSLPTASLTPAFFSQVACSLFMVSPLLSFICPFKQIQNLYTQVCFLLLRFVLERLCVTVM
The following applies: protein: recombinant; tags: N-terminal GST; dsDNA, one strand shown. In outline:
as §1

For assay [7], the target named is T4, ETV2 (Homo sapiens, UniProt O00321 1-342).
T4 sequence: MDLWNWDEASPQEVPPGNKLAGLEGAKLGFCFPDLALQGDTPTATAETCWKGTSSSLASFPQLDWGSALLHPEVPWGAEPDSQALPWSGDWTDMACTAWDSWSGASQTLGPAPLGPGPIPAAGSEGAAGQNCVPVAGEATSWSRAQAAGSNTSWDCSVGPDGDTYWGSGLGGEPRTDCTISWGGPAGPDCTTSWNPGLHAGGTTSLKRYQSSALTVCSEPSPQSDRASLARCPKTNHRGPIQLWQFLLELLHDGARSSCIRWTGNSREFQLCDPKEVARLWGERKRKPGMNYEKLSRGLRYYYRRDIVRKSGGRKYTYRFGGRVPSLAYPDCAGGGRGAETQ
The following applies: protein: recombinant; tags: N-terminal GST; dsDNA, one strand shown. In outline:
as §1

Assay [8] concerns the target T5, ELF3 (Homo sapiens, UniProt P78545 1-371).
T5 sequence: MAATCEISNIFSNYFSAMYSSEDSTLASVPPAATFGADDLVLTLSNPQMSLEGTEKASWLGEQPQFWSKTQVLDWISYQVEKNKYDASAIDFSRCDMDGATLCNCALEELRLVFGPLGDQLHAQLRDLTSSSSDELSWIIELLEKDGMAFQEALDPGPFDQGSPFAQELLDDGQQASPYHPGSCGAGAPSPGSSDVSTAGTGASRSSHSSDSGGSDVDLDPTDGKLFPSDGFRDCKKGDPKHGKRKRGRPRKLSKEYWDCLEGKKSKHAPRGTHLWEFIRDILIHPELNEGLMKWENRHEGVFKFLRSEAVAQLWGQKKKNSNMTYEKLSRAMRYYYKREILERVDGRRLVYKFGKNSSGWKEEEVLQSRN
The following applies: protein: recombinant; tags: N-terminal GST; dsDNA, one strand shown. A digest of the protocol:
as §1

The target in assay [9] is CRX (Homo sapiens, UniProt O43186 1-299). Particulars: protein: recombinant; tags: N-terminal GST; dsDNA, one strand shown. In outline: as §1
The target of assay [10] is ETV1 (Homo sapiens, UniProt P50549 1-477). Particulars: protein: recombinant; tags: N-terminal GST; dsDNA, one strand shown. A digest of the protocol:
as §1

Assay [11] has as its target T6, ERF (Homo sapiens, UniProt P50548 1-548).
T6 sequence: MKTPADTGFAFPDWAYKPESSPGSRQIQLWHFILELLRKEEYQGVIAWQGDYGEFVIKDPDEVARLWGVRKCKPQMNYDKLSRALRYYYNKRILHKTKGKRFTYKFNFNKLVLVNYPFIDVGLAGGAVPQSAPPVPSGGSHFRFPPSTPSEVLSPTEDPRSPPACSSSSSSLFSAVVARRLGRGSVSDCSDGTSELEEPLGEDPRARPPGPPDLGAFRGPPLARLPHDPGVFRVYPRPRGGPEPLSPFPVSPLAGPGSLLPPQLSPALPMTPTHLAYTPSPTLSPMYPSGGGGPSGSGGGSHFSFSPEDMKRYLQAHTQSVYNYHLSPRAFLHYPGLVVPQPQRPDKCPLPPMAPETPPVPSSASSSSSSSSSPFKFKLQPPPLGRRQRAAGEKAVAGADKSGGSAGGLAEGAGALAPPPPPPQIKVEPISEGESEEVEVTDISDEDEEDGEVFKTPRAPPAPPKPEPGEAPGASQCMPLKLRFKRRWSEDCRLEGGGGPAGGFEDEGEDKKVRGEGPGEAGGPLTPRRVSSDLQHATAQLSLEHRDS
Particulars: protein: recombinant; tags: N-terminal GST; dsDNA, one strand shown. A digest of the protocol:
as §1

Assay [12] concerns the target T7, ETV3L (Homo sapiens, UniProt Q6ZN32 1-361).
T7 sequence: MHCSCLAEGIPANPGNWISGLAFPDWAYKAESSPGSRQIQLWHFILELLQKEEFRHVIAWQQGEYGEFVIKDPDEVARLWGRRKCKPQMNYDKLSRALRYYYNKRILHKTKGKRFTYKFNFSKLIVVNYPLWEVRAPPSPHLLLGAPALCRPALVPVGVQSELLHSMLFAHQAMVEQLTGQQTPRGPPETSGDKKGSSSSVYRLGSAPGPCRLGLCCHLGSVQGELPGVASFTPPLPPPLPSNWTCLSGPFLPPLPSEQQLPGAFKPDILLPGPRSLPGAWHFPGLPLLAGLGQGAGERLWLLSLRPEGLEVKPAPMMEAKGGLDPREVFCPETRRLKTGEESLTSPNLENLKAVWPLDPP
The following applies: protein: recombinant; tags: N-terminal GST; dsDNA, one strand shown. In outline:
as §1

For assay [13], the target named is T8, ETS2 (Homo sapiens, UniProt P15036 1-469).
T8 sequence: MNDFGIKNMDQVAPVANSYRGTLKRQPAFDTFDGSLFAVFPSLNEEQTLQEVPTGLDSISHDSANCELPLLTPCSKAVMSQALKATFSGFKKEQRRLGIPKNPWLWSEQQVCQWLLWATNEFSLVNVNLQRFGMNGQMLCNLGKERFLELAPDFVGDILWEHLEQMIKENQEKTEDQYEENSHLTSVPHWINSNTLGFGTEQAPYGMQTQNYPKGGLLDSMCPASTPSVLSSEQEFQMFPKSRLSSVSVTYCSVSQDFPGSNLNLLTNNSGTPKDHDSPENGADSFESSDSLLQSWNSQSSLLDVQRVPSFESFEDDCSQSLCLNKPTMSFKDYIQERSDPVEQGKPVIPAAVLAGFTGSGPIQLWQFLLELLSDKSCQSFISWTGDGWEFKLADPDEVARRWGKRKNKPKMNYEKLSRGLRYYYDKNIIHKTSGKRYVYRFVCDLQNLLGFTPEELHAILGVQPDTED
The following applies: protein: recombinant; tags: N-terminal GST; dsDNA, one strand shown. A digest of the protocol: as §1

The target of assay [14] is T9, SPDEF (Homo sapiens, UniProt O95238 1-335).
T9 sequence: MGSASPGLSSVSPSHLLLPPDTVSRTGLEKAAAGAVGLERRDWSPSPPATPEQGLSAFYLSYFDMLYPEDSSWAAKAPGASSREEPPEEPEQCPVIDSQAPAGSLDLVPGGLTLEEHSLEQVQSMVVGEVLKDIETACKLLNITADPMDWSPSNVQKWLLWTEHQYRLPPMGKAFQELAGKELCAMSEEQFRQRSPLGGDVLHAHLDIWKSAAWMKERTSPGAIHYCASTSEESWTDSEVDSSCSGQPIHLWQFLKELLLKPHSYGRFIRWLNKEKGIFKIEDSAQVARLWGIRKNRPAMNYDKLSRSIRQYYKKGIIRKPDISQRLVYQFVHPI
Particulars: protein: recombinant; tags: N-terminal GST; dsDNA, one strand shown. In outline:
as §1

In assay [15] the target is T10, ETV7 (Homo sapiens, UniProt Q9Y603 1-341).
T10 sequence: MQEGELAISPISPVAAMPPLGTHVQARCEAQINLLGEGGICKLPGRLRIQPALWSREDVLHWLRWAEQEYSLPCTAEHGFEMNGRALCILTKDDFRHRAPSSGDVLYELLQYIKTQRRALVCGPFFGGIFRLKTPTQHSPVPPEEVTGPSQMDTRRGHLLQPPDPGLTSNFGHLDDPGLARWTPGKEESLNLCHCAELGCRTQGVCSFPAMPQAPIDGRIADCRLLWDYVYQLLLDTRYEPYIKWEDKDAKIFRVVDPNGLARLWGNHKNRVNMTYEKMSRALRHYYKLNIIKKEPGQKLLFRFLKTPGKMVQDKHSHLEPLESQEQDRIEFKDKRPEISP
Particulars: protein: recombinant; tags: N-terminal GST; dsDNA, one strand shown. In outline:
as §1

Assay [16] addresses T11, ELF5 (Homo sapiens, UniProt Q9UKW6-2 1-255).
T11 sequence: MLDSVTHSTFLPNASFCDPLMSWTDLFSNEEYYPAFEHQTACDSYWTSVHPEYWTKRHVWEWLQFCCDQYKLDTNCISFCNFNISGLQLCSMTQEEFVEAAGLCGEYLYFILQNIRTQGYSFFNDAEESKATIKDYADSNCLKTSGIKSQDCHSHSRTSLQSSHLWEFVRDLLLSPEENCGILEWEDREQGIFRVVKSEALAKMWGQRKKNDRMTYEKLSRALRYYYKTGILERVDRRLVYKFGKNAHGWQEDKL
Particulars: protein: recombinant; tags: N-terminal GST; dsDNA, one strand shown. A digest of the protocol: as §1

Assay [17] concerns the target T12, ETV3 (Homo sapiens, UniProt P41162-2 1-143).
T12 sequence: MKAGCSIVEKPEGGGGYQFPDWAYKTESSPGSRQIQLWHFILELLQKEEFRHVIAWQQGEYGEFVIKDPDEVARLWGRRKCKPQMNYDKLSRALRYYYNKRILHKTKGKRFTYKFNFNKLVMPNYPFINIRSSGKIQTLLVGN
The following applies: protein: recombinant; tags: N-terminal GST; dsDNA, one strand shown. A digest of the protocol:
as §1

Assay [18] deals with ETV6 (Homo sapiens, UniProt P41212 1-452). Particulars: protein: recombinant; tags: N-terminal GST; dsDNA, one strand shown. A digest of the protocol: as §1
Chain of ETV6 (P41212 whole entry): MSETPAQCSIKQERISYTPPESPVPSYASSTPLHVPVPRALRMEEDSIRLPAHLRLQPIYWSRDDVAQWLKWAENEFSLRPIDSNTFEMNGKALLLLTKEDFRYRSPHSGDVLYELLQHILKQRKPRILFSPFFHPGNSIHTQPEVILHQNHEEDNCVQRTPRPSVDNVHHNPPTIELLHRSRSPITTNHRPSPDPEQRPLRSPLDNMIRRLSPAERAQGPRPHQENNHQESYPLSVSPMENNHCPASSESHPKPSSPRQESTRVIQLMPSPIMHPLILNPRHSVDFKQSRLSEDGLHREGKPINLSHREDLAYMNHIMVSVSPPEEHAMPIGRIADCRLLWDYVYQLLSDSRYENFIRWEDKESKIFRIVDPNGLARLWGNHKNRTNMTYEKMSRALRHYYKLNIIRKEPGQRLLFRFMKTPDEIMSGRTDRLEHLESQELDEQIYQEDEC

Chain of ETV5 (P41161 whole entry): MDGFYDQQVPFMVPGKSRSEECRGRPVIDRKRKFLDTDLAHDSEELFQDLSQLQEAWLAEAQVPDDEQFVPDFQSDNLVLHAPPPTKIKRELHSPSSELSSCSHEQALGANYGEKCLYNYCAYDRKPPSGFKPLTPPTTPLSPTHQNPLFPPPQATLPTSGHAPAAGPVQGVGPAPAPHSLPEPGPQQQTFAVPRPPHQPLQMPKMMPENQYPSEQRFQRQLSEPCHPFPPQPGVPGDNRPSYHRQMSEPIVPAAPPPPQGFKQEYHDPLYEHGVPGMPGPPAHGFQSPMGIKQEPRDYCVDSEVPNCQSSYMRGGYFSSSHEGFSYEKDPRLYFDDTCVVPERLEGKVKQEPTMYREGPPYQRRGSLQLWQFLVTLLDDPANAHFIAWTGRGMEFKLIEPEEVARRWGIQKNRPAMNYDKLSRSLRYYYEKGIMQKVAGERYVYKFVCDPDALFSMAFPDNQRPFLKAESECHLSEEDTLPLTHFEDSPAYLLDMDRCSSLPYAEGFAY
Chain of ETV1 (P50549 whole entry): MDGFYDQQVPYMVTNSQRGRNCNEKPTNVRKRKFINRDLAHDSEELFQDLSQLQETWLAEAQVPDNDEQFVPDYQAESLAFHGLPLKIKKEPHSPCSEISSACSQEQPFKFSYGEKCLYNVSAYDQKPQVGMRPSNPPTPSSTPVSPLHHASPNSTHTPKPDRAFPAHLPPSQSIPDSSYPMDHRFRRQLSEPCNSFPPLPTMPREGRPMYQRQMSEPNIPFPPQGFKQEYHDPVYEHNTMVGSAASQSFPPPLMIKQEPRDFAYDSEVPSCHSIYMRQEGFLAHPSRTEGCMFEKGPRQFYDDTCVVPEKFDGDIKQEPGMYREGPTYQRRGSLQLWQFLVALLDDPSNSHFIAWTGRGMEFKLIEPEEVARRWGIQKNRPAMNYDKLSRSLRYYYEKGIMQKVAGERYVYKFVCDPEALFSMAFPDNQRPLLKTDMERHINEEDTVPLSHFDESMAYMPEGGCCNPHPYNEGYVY
Chain of HSF1 (Q00613 whole entry): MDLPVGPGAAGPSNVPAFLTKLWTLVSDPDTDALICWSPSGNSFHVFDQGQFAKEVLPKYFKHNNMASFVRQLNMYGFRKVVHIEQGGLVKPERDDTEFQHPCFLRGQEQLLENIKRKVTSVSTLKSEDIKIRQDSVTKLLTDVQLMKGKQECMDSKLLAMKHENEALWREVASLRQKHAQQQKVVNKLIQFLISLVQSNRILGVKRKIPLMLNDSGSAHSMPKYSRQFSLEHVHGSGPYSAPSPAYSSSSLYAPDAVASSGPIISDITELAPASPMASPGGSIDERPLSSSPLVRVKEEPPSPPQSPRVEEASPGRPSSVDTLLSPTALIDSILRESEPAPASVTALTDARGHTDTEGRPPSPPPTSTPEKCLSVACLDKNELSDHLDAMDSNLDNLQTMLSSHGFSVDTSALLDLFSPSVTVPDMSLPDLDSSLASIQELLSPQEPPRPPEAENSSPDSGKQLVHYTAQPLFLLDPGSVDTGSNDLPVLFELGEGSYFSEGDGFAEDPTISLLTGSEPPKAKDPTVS
Chain of ELF4 (Q99607 whole entry): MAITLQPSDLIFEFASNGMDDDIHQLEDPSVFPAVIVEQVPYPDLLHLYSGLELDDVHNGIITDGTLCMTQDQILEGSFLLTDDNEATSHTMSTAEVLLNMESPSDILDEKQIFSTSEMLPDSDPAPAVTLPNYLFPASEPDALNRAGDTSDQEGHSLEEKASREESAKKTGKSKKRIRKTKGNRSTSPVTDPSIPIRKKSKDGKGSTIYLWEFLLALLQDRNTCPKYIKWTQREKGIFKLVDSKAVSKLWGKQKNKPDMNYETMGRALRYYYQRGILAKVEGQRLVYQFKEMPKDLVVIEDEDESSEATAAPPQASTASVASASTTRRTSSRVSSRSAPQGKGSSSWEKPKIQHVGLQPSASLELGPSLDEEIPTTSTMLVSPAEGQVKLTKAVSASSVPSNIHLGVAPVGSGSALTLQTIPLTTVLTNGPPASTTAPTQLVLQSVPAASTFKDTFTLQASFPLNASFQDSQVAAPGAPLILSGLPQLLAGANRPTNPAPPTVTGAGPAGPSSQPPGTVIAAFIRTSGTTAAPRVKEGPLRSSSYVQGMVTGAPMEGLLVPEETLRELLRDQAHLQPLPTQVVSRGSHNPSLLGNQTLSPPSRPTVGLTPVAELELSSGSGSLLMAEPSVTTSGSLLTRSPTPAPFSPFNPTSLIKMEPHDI
Chain of CRX (O43186 whole entry): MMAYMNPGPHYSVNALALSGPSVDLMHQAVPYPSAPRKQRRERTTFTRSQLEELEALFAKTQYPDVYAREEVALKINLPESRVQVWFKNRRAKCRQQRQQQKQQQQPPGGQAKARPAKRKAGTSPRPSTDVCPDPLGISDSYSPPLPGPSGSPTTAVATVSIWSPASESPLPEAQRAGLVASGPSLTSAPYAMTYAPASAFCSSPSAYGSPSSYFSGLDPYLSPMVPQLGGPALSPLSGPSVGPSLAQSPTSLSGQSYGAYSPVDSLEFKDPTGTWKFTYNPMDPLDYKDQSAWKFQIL

As to TCTCAC, the binding signal in assay [1] was 1.47 fold enrichment (6-mer frequency, TF over GST control); in [2], 1.34 fold enrichment (6-mer frequency, TF over GST control); in [3], 1.3 fold enrichment (6-mer frequency, TF over GST control); in assay [4], 1.55 fold enrichment (6-mer frequency, TF over GST control); in [5], 1.37 fold enrichment (6-mer frequency, TF over GST control); in assay [6], 1.35 fold enrichment (6-mer frequency, TF over GST control). Besides, the binding signal in assay [7] is 1.18 fold enrichment (6-mer frequency, TF over GST control); in assay [8], 1.42 fold enrichment (6-mer frequency, TF over GST control); in assay [9], 1.33 fold enrichment (6-mer frequency, TF over GST control); in assay [10] it was 1.3 fold enrichment (6-mer frequency, TF over GST control); in assay [11] it was 1.44 fold enrichment (6-mer frequency, TF over GST control); in assay [12] it was 1.33 fold enrichment (6-mer frequency, TF over GST control). In addition, the binding signal in assay [13] is 1.35 fold enrichment (6-mer frequency, TF over GST control); in [14], 1.23 fold enrichment (6-mer frequency, TF over GST control); in assay [15], 1.24 fold enrichment (6-mer frequency, TF over GST control); in assay [16] it was 1.37 fold enrichment (6-mer frequency, TF over GST control); in assay [17] it was 1.34 fold enrichment (6-mer frequency, TF over GST control); in assay [18] it was 1.32 fold enrichment (6-mer frequency, TF over GST control).

These data come from paper PMC7862700, “An all-to-all approach to the identification of sequence-specific readers for epigenetic DNA modifications on cytosine”.
